Experimental findings from PubChem BioAssay AID624300 (Southern Research Specialized Biocontainment Screening …, 2012) are described below.

The whole screen tested about 2,400 compounds, of which about 360 (15%) were called active.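 Rule for the calls: active = viability falls under 70% at one or more tested concentrations, taken as toxicity; inactive = viability stays over 70% at every dose.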 Only a sample is shown. Entries that show only a call come without a potency. Potency and affinity values are given separately.

A short description of the assay: viability loss in HeLa cells – cytotoxicity control for MgcRacGAP inhibitor project, dose response (AID 624300). Conditions: CellTiter-Glo luminescence, 24 h; series mostly up to 100 µM.
In the case of `COc1cc(C(=O)N/N=C/c2ccc(OC)c(CN3CCN(c4ccc(F)cc4)CC3)c2)ccc1O`, the result was inactive. The same measure for `CC1=CC(c2ccccc2)NC(=S)N1` (stereo not drawn): “inactive”; for `COc1ccc(NC(=O)C(C)N2CCN(C)CC2)cc1` (stereo not drawn): “inactive”. For the compound `COc1cc2c(cc1N)-c1ccc(N)cc1C2`, the call was inactive. The same measure for `COc1ccc(NC2CCCN(C(=O)c3csc(C(C)C)n3)C2)cc1` (stereo not drawn): “inactive”; for `CCOc1cc(/C=N/NC(=O)c2ccc(=O)n(C)c2)ccc1O`: “inactive”; for `COc1cc(/C=N/NC(=O)c2nonc2C)ccc1O`: “inactive”.

Regarding `O=C(CNC(=O)c1ccncc1)N/N=C/c1ccc(O)cc1O`, the call was inactive.

`COc1cc(/C=N/NC(=O)C2=NNC(=O)C2C)ccc1O` (stereo not drawn): the compound was called inactive. The entry for `Cc1nonc1C(=O)N/N=C/c1ccc(O)cc1` is “inactive”; for `COc1cc(/C=N/NC(=O)Cc2nnc(NC(=O)c3ccccc3)s2)ccc1O` it is “inactive”; for `CC(=O)Nc1ccc(S(=O)(=O)Nc2ccc(Nc3ccccc3)cc2)cc1` it is “inactive”.

Regarding `CCn1c(C)nc2cc(C(=O)N/N=C/c3ccc(O)cc3)ccc21`, the compound was called inactive. The same measure for `Cc1nn2cc(-c3ccc(N)cc3)nc2s1`: “inactive”; for `COc1cc(/C(C)=N/NC(=O)Cc2c(C)[nH][nH]c2=O)ccc1O`: “inactive”; for `C=CCn1c(CNc2ccc(C)cc2)nnc1SCC(=O)N/N=C/c1ccc(O)cc1O`: “inactive”.

Take `CC(C)Cn1c(-c2ccc(Br)o2)n[nH]c1=S`: the compound was classed as inactive. The same measure for `CCN(CC)CCNCC(=O)Nc1ccc(Oc2ccccc2)cc1`: “inactive”. `CCC(=O)c1ccccc1OCCN1CCN(CC)CC1`: the call was inactive. The same measure for `CN(C)c1ccc(Cc2ccc(N(C)C)cc2)cc1`: “inactive”.

For the compound `O=C1c2c([N+](=O)[O-])cc([N+](=O)[O-])cc2S(=O)N1Cc1ccccc1` (stereo not drawn), the outcome was inactive. The entry for `COc1cc(/C=C/C(=O)OCC(=O)Nc2cccc(F)c2)ccc1O` is “inactive”. The entry for `O=[S@]1Oc2ccccc2-c2ccccc21` is “inactive”.
